In all, about 16,000 compounds went through this assay and about 2,600 (16%) were called active. Not shown: some 20% with an inconclusive outcome. Calls come from the whole dose curve; as a rule, active = well fitted curve in the direction sought with a large enough effect; inconclusive = small, poorly fitted or top-dose-only effect, or effect the other way; inactive = no such curve, though single readings can be large or run the other way. Only a sample is shown.
% is set by controls: 0 for no effect and ±100 for the full control effect.

In this experiment the target is Cytochrome P450 2D6 (Homo sapiens) (UniProt P10635). The experiment can be described thus: Cytochrome panel assay with activity outcomes. To be noted: recombinant CYP, pro-luciferin dealkylation, luminescence, p450-cyp2d6; series mostly up to 57.1 µM; activity, negative = inhibition: at the top concentration.
Cytochrome P450 2D6 (Homo sapiens), sequence (P10635 whole entry, looked up): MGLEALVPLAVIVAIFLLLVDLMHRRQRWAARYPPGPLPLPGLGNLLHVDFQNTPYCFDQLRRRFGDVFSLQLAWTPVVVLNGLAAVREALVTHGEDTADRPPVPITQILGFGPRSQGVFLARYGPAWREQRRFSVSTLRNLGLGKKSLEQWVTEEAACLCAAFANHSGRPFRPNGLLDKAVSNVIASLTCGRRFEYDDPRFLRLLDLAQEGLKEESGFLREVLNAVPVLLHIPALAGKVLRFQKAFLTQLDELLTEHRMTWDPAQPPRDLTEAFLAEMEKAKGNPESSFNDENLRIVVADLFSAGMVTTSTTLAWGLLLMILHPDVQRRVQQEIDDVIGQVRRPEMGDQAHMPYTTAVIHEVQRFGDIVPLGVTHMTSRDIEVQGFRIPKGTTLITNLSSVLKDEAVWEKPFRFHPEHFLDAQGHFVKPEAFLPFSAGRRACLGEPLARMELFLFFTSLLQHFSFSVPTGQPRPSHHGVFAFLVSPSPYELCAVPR
Turning to `Cc1nc2cncnc2n(Cc2ccc(F)cc2)c1=O`, the “activity, negative = inhibition” value was -4.78% (inactive).

With `c1ccc(Nc2nc(-c3cccnc3)nc3ccccc23)cc1`, the “activity, negative = inhibition” value was -11.1% (inactive). Regarding `CN(C)CCCc1c2ccccc2nc2ccc(Cl)cc12`, the AC50 is 1.58 µM (active).

In the case of `CC(C)CCNC(=S)NC1CCCC1`, the “activity, negative = inhibition” value was -17.1% (inactive).

Turning to `CC(=O)NCCNc1ncnc2ccc(-c3ccccc3C(F)(F)F)cc12`, the AC50 was 20 µM (active).

As to `Cc1cc(C)c(C#N)c(SCS(=O)c2ccc(C(C)(C)C)cc2)n1` (centres undefined), the “activity, negative = inhibition” value was 3.97% (inactive).

Turning to `O=C(N/N=C/c1cccc(Oc2ccccc2)c1)c1cccc(Br)c1`, the “activity, negative = inhibition” value was -25.9% (inactive).

As to `C[C@@H](c1ccccc1)N1C(=O)[C@H]2[C@H]3[C@H](O)[C@H](O)C/C(=N/OC[C@@H](O)COCc4ccco4)[C@@H]3CC[C@@H]2C1=O`, the activity, negative = inhibition is 3.23% [at 11.4 µM] (inactive).

`C[C@@H](C(=O)NCc1ccc(S(C)(=O)=O)cc1)[C@H]1C[C@]1(C)[C@H](NC(=O)OCc1ccccc1)c1ccccc1`: the AC50 was 0.398 µM (active).

With `NC1=N[C@H](c2ccc(Cl)cc2)N(c2ccc(S(=O)(=O)Nc3ncccn3)cc2)C(N)=N1`, the “activity, negative = inhibition” value is -2.11% [at 11.4 µM] (inactive).

For `COc1ccc(-n2c(=O)c(-c3cccs3)nc3cnc(N4CCOCC4)nc32)cc1`, the “activity, negative = inhibition” value was -9.92% (inactive).

Turning to `CCCC(=O)Nc1nc2n(n1)C(c1ccccc1)CC(=O)N2` (centres undefined), the “activity, negative = inhibition” value was 22.6% (inactive).

`O=C(O)c1ccccc1-c1ccccc1C(=O)Nc1ccc2c(c1)Cc1ccccc1-2`: the activity, negative = inhibition was 8.94% [at 11.4 µM] (inactive).

By AC50 is commonly meant the midpoint of the concentration-response curve, whichever way the signal moves.

With `O=C(O)[C@H](Cc1cc(I)c(O)c(I)c1)C1CCCCC1`, the “activity, negative = inhibition” value is 10.8% [at 11.4 µM] (inactive).

Turning to `O=C(NNC(=O)c1sc2ccccc2c1Cl)Nc1ccc(Cl)cc1`, the “activity, negative = inhibition” value is -18.8% (inactive).

Consider `O=[N+]([O-])c1ccc2c(c1)Cc1cc(N=Cc3ccc4c(c3)OCO4)ccc1-2`, for which the “activity, negative = inhibition” value was -11.6% [at 11.4 µM] (inactive).

Take `Cn1c(=O)c(-c2ccc(Cl)cc2)nc2cnc(OCc3ccccc3)nc21`: the “activity, negative = inhibition” value is 7.5% (inactive).

In the case of `Cc1ccc(C)c(OCCCC(C)(C)C(=O)O)c1`, the activity, negative = inhibition is 1.86% [at 25.6 µM] (inactive).

Consider `Cc1cccc(C(=O)N/N=C/c2ccc(OCC(=O)N3CCCCC3)cc2)c1`, for which the “activity, negative = inhibition” value is -11.8% (inactive).

As for `COc1cccc(/C=N/NC(=O)c2nc(-c3ccccc3)cc(-c3ccccc3)n2)c1`, the “activity, negative = inhibition” value was 41.9% (inactive).

`O=C(NC(=S)Nc1ccc(Oc2ccc(Cl)cc2)cc1)c1ccccc1`: the “activity, negative = inhibition” value is -13.6% (inactive).

On to `NC(=S)Nc1cccc2cccnc12`, for which the “activity, negative = inhibition” value was -8.92% (inactive).

In the case of `Cc1nc2c3cnn(-c4ccc(C)c(C)c4)c3ncn2n1`, the “activity, negative = inhibition” value is -12.9% (inactive).

Consider `COc1ccccc1-c1cc(N(C)Cc2ccco2)ncn1`, for which the AC50 was 12.6 µM (active).

In the case of `N#Cc1cccc(-c2nc(Nc3ccccc3)c3ccccc3n2)c1`, the “activity, negative = inhibition” value is 9.28% (inactive).

Turning to `COc1ccc(CCNC(=O)CCCCCN2C(=O)c3ccccc3C2=O)cc1`, the AC50 is 5.01 µM (active).

On to `CN(C)N1C(N)=C(C#N)C(c2cccnc2)C2=C1CC(C)(C)CC2=O` (centres undefined), for which the “activity, negative = inhibition” value is -16.9% (inactive).

Consider `O=c1cnc2cnc(Oc3cccc(Cl)c3)nc2n1C1CC1`, for which the “activity, negative = inhibition” value is -8.64% (inactive).

With `Cc1noc(C)c1C(=O)N1CCC2(CCCN(Cc3nccs3)C2)CC1`, the “activity, negative = inhibition” value was -12.8% (inactive).

Turning to `Cc1cc(C)nc(NN2C(=O)/C(=C/c3ccccc3)SC2=S)n1`, the “activity, negative = inhibition” value was 20% (inactive).

On to `CSC1=N/C(=C\c2ccc(Br)o2)C(=O)S1`, for which the “activity, negative = inhibition” value is 1.51% (inactive).

On to `Cc1onc(-c2ccccc2Cl)c1C(=O)Nc1nnc(Cc2ccc(Cl)cc2)s1`, for which the “activity, negative = inhibition” value was -19.9% (inactive).

On to `O=[N+]([O-])c1ccc2nc(-c3ccccc3)n(OCc3ccc(Cl)cc3)c2c1`, for which the AC50 is 6.31 µM (active).

Turning to `COc1cccc(N=c2oc3c(C)ncc(CO)c3cc2C(N)=O)c1`, the “activity, negative = inhibition” value is -2.53% (inactive).

In the case of `Nc1nc(SCC(=O)O)[nH]c(=O)c1N`, the activity, negative = inhibition was 11% [at 11.4 µM] (inactive).

For `CCCCC(=O)N/N=C(\C)CC(=O)Nc1cc(Cl)ccc1OC`, the “activity, negative = inhibition” value was -15.1% (inactive).

For the compound `Cc1noc(C)c1-c1cncnc1NCc1ccccc1`, the “activity, negative = inhibition” value was 0.449% (inactive).

With `O=c1[nH]c2ccccc2c2ccccc12`, the “activity, negative = inhibition” value is 6.83% (inactive).

In the case of `COc1ccc(CNc2ncncc2-c2ccccc2C)c(OC)c1`, the AC50 was 12.6 µM (active).

Regarding `CC(/C=N/n1c(-c2cccnc2)n[nH]c1=S)=C\c1ccccc1`, the concentration at half-maximal activity (AC50) is 7.08 µM (active).

Take `O=C(C(Cc1ccccc1)N1C(=O)C2C3CCC(C3)C2C1=O)N1CCCCC1` (centres undefined): the “activity, negative = inhibition” value is -5.07% (inactive).

As to `CN1CCCC1CCNC1C2CC3CC(C2)CC1C3` (centres undefined), the “activity, negative = inhibition” value was -4.6% (inactive).

As to `COc1cccc(NC(=O)Cc2c(C(=O)O)[nH]c3ccccc23)c1`, the “activity, negative = inhibition” value is 28.7% (inactive).

As for `Cc1ccc(S(=O)(=O)NCC2CCC(C(=O)O)CC2)cc1` (centres undefined), the “activity, negative = inhibition” value was 17.3% (inactive).

`Cc1c(Br)c([N+](=O)[O-])nn1CC(=O)NCc1ccccn1`: the “activity, negative = inhibition” value was -9% (inactive).

Take `CCC1Oc2ccccc2N(CC(=O)NCCCN2CCCCC2C)C1=O` (centres undefined): the AC50 is 3.16 µM (active).

As for `c1ccc2sc(SCN(C3CCCCC3)C3CCCCC3)nc2c1`, the AC50 is 1.58 µM (active).

In the case of `O=C(Cc1ccc(Cl)cc1)Nc1cccc(-c2nnc(-c3ccco3)o2)c1`, the “activity, negative = inhibition” value was -9.85% (inactive).

On to `COc1cccc(N2CCN(C(=O)Nc3ccc4c(c3)NC(=O)CO4)CC2)c1`, for which the “activity, negative = inhibition” value was -13.3% (inactive).

Values taken from PubChem BioAssay AID1851 (National Center for Advancing Translational Sciences (NCATS), 2009).
